This passage reports Potency results from PubChem BioAssay (NCATS).

Inconclusive results are not listed. Active and inactive are the calls of the source. Unless noted, calls come from the whole dose curve; as a rule, active = well fitted curve in the direction sought with a large enough effect; inconclusive = small, poorly fitted or top-dose-only effect, or another doubt; inactive = no such curve, though single readings can be large; an effect the other way counts as inactive or inconclusive.

Assay [1] is described as follows: qHTS for Inhibitors of Plasmodium falciparum (GB4) proliferation (AID 504315). Note: nearly all actives have a fitted effect of over 50% in size. The following applies: P. falciparum GB4 in erythrocytes, SYBR Green DNA, 72 h; series mostly up to 6.7 µM. In short, it runs like this:
(§1)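 Erythrocytes infected with P. falciparum line (0.3% parasitemia, 2.5% hematocrit final) incubated with compounds 72 h at 37 °C, 5% CO2; SYBR Green lysis buffer added, fluorescence read next day. Normalized to 0.29 uM artemisinin and DMSO.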
On the technique in general: qHTS replaces the single test concentration by a dilution series.

Assay [2] deals with Atrial natriuretic peptide receptor 1 (Homo sapiens) (UniProt P16066). Kind of assay: Natriuretic polypeptide receptor (hNpr1) antagonism - Pilot CMLD screen (AID 1347052; calls by dose curve;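 note: HEK293 cells with hNpr1 stimulated by hNppA peptide at 0.1 nM; cGMP level read as GloSensor luciferase luminescence after agonist stimulation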). The following applies: HEK293 hNpr1 GloSensor cGMP luminescence, ANP-stimulated; series mostly up to 9.22 µM.
The nature of assay [3]: qHTS for Inhibitors of Plasmodium falciparum (DD2) proliferation (AID 504314).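 Note: parasite DNA measured by SYBR Green fluorescence after red cell lysis.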 The following applies: P. falciparum Dd2 in erythrocytes, SYBR Green growth, 72 h; series mostly up to 6.11 µM. The essentials:
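Erythrocytes infected with P. falciparum (0.3% parasitemia, 2.5% hematocrit final) were incubated with compounds for 72 h at 37C, 5% CO2. Parasite DNA was detected by SYBR Green I fluorescence after saponin/Triton lysis, normalized to artemisinin (0.29 uM) and DMSO controls.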

A short description of assay [4]: qHTS for Inhibitors of Plasmodium falciparum (CP250) proliferation (AID 504320). Particulars: P. falciparum CP250 in erythrocytes, SYBR Green DNA, 72 h; series mostly up to 6.7 µM. In short, it runs like this: as §1

Atrial natriuretic peptide receptor 1 (Homo sapiens), sequence (P16066 whole entry, looked up): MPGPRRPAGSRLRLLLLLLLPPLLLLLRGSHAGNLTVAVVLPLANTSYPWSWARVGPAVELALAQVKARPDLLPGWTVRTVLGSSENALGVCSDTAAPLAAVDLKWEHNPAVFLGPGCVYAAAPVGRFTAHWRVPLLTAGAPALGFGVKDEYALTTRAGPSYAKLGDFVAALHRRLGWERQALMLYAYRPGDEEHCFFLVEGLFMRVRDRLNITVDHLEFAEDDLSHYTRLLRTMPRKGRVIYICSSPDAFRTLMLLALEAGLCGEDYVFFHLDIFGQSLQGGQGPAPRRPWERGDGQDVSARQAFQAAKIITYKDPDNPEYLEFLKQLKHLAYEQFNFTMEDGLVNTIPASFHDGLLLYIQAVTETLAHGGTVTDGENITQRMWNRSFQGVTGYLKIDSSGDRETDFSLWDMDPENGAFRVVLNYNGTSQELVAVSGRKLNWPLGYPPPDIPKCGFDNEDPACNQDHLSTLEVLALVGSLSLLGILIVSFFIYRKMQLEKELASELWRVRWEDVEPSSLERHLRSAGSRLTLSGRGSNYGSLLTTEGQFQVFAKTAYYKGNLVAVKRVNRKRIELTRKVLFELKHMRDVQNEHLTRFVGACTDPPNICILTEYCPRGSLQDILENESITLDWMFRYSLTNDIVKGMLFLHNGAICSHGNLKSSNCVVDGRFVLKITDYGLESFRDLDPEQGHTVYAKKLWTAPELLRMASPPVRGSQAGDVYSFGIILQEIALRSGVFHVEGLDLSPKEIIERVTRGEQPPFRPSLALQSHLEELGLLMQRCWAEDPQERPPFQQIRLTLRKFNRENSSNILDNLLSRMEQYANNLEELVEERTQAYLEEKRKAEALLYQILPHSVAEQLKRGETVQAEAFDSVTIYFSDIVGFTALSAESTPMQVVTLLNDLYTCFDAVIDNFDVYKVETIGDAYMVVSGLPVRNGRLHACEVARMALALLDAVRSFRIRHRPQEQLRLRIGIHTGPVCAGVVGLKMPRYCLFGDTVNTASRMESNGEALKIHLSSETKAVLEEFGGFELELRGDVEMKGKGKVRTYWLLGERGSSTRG

On to `CCc1cc2c(nc1CC)CCN(CCC(C)=NO[C@@H](C)CN1CCCc3nc(C)c(C)cc31)C2`, for which the Potency result in assay [1] and in assay [2] was “inactive” throughout.

Take `C=CCCCC=C(C)[C@H](OCc1ccc(OC)cc1)[C@H](CCC=C(C)C(N)=O)OC`: the Potency entry in assay [3], in assay [4] and in assay [2] was “inactive” throughout.

With `COc1ccc2c(c1)[C@@]1(OCCC=C[C@@H]1C)C(=O)N2Cc1ccc(F)cc1`, the Potency entry in assay [3], in assay [4] and in assay [2] was “inactive” throughout.
